Screens as filed in PubChem BioAssay.
Hits are enriched below; roughly 11% of the tested compounds scored in any of these assays.
VP16 counter – Gal4-VP16 reporter inhibition counter-screen. Drosophila S2 Gal4-VP16 UAS-luciferase, luminescence, 20 h. Potency, µM (series often up to 53.6 µM), actives largely listed as inhibitors. 3.5% of 310,000 active;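 note: Gal4-VP16 expression switched on by copper sulfate through the metallothionein promoter; nearly all actives have a fitted effect of over 50% in size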
RORg inh – ROR gamma (mouse) transcription inhibition. 5.4% of 310,000 active. Potency, µM (top dose mostly 53.6 µM), usual class: inhibitors. Drosophila S2 Gal4-RORgamma UAS-luciferase reporter, 20 h; note: nearly all actives have a fitted effect of over 60% in size
Target sequence (P51450 whole entry, looked up, the tested form may be a part): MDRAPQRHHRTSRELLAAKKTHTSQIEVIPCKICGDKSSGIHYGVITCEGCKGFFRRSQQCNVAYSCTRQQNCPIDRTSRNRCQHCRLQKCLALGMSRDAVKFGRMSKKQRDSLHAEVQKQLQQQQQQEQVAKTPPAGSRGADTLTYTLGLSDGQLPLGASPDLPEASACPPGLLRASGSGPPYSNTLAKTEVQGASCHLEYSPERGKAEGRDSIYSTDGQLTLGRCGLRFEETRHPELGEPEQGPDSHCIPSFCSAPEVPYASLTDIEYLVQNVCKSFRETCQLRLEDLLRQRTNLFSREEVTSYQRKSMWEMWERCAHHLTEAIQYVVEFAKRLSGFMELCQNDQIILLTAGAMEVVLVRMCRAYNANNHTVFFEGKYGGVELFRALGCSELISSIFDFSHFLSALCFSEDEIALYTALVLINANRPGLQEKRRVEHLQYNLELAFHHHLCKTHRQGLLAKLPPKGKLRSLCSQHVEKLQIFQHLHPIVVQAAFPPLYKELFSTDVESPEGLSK
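Stable Schneider cell line, Gal4 DNA-binding domain fused to ROR gamma, UAS-luciferase. Cmpd 1 hr RT → CuSO4 700 uM final → 20 hr RT → luciferase reagent 10 min → luminescence.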
IL1B secr inh – inhibitors of inflammasome signaling (IL-1 beta secretion); 4.7% of 360,000 active; THP-1 LPS/ATP IL-1B secretion, AlphaLISA, 16 h; active compounds read low; activity change, % at 57.5 µM; in the data active = activity change below about -50%; inconclusive = mostly about -30% to -49%
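THP-1 cells pretreated 1 hr with compounds (up to 57.5 uM final), then stimulated with LPS (250 ng/mL final) plus ATP (1.25 mM final); secreted IL-1B measured by AlphaLISA after 16 hr, decreased signal indicating inhibition.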
MCF10A rerep – DNA re-replication induction in MCF 10a cells. Potency, µM (titrated, usually from 46.1 µM), most hits filed as activators. AID 624296. MCF 10A DNA re-replication, Hoechst nuclear intensity, 48 h. 2.9% of 350,000 active; note: nearly all actives have a fitted effect of over 50% in size
SW480 rereplic – induces DNA re-replication in SW480 colon adenocarcinoma cells | SW480 DNA re-replication, Hoechst DNA content imaging, 48 h | Potency, µM (top dose mostly 46.1 µM), most hits filed as activators | 1.8% of 340,000 active | AID 624297; note: nearly all actives have a fitted effect of over 55% in size
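Cells (250 per well) received 23 nL compound or DMSO by pin tool and were kept 48 hr at 37 C, 5% CO2. Nuclei were then stained with Hoechst for 40 min and scanned for DNA content.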
A number is an active result; 0 = inactive; ? = inconclusive; - = no result shown; [ ] = remark or other dose. Unless noted, calls come from the whole dose curve; as a rule, active = well fitted curve in the direction sought with a large enough effect; inconclusive = small, poorly fitted or top-dose-only effect, or another doubt; inactive = no such curve, though single readings can be large; an effect the other way counts as inactive or inconclusive.

SMILES | VP16 counter | RORg inh | IL1B secr inh | MCF10A rerep | SW480 rereplic
CCOC(=O)N/C(N)=N/c1nc2ccccc2s1 | 28µM | ? | 0 | 0 | 0
O=C(CCCC(=O)Nc1cccc(Br)c1)N/N=C/c1cc([N+](=O)[O-])ccc1O | 10µM | ? | 0 | 0 | ?
O=c1cc(C(O)C[N+](=O)[O-])occ1OCc1ccccc1 (centres undefined) | - | - | - | 0 | ?
C=CC[C@@H](CC(=O)N[C@@H](CO)Cc1ccccc1)C(=O)N[C@@H](COC(=O)[C@@H](CC=C)Cc1ccc(F)cc1)Cc1c[nH]c2ccccc12 | - | - | -50.7 | 0 | 0
CC(Oc1ccccc1F)C(=O)NNC(=O)Cc1ccc(S(=O)(=O)N2CCOCC2)s1 (centres undefined) | - | - | 0 | 0 | 0
Cc1ccc(C(=O)ONc2ccc(N=O)cc2)cc1 | 13µM | 25µM | 0 | 0 | 0
COc1ccc(-c2ncncc2-c2ccc(OC)c(OC)c2)c(O)c1 | 0 | 0 | 0 | 0 | ?
COC(=O)c1ccc(-n2nnnc2SCC(=O)Nc2cc(OC)ccc2OC)cc1 | 0 | 0[10 µM] | 0 | 0 | 0
NNC(=O)c1[nH]c2ccc([N+](=O)[O-])cc2c1-c1ccccc1 | 0 | 0 | 0 | ? | ?
CCc1ccc(OCC2c3cc(OC)c(OC)cc3CCN2C(=S)NC)cc1 (centres undefined) | 0 | 11.2µM | 0 | ? | ?
CO[C@@H]1/C=C\CC(=O)N2CCC[C@@H]2C(=O)OC[C@H](C)C(=O)OC[C@H]1C | 0[10 µM] | 0[10 µM] | - | - | -
COc1cccc(NC(=O)CSCc2nc3sc(C)c(C)c3c(=O)[nH]2)c1 | - | - | 0 | - | -
Cc1onc(-c2ccccc2)c1C(=O)NC(=S)NNC(=O)c1ccncc1 | ? | ? | 0 | ? | 0
O=C(/C=C/c1cccc(Cl)c1)c1nc2ccccc2[nH]1 | ? | 3.2µM | 0 | ? | ?
CC1CCN(S(=O)(=O)c2cc(C(=O)NC3(C)CCS(=O)(=O)C3)ccc2Br)CC1 (centres undefined) | - | - | 0 | 0 | 0
COc1ccc(-c2cnc(C(O)c3ccc(OC)c(F)c3)[nH]2)cc1 (centres undefined) | - | - | 0 | - | -
CCN(CC)c1ccc2cc(C(N)=O)c(=N)oc2c1 | 0[10 µM] | 0 | 0 | 18µM | ?
COc1cccc(C2NC(=S)NC3=C2CCc2ccccc23)c1 (centres undefined) | 0.282µM | 0 | 0 | 0 | 0
CCN1C[C@@H]2[C@@H]3C(=O)N(Cc4ccccc4)C(=O)[C@@H]3[C@](C)(C1=O)N2C(=O)c1ccc(C(F)(F)F)cc1 | - | - | 0 | 0 | 0
O=C(COc1ccc(Br)cc1Br)NC(=S)Nc1cccc(CO)c1 | 8.9µM | 1.4µM | 0 | 0 | 0
CCOc1cc(C=O)ccc1OCC(N)=O | 0 | 0 | 0 | 0 | 0
O=C(Nc1ncc([N+](=O)[O-])s1)c1ccccc1Br | ? | ? | 0 | 0 | 0
S=c1[nH]nc(-c2ccccc2)n1/N=C/c1cccs1 | 0[0.365 µM] | 4µM | 0 | 0 | 0
Cc1ccc2c(c1)c1c3n2CCN(C(=O)CN2CCN(C)CC2)C3CCC1 (centres undefined) | 0 | 0 | 0 | ? | ?
C=C(C)COc1ccc(-c2ncncc2-c2ccc(Cl)cc2)c(O)c1 | ? | ? | 0 | 15µM | 0
SMILES | VP16 counter | RORg inh | IL1B secr inh | MCF10A rerep | SW480 rereplic
O=C(c1ccncc1)N1CCC2(CC1)CN(c1ncccn1)C2 | 0 | 0 | - | - | -
Cc1sc2nc(CSc3ccccc3)nc(NCCN(C)C)c2c1C | 0 | 0 | ? | 0 | 0
COc1ccc(-c2noc(CCC(=O)NCCCN3CCC(Cc4ccccc4)CC3)n2)cc1 | ? | 0 | -64 | ? | ?
O=C(Nc1ccc(-c2nc3ccccc3s2)cc1)c1cc(-n2cnnc2)ccc1Cl | ? | 0 | -84.0 | 0 | 0
C[C@H]1CN([C@@H](C)CO)C(=O)CCCn2nncc2CO[C@H]1CN(C)C(=O)C1CC1 | - | - | 0 | - | -
COC(=O)c1ccc(Oc2c(Cl)cccc2[N+](=O)[O-])cc1 | 0 | 7.94µM | 0 | 0 | 0
CCCn1c(SCC(=O)NC(C)C23CC4CC(CC(C4)C2)C3)n[nH]c1=O (centres undefined) | 0 | 0 | 0 | 0 | 0
Cc1cccc(Cn2ccc(NC(=O)c3ccc4c(c3)OCO4)n2)c1 | 0 | 0 | -52 | 0 | 0
CC(C)CC(=O)NC(=S)Nc1ccc(S(=O)(=O)N2CCCC2)cc1 | 0 | 16µM | 0 | 0 | 0
Cc1ccc(-c2nc(=S)c3c(n2Cc2ccco2)CCCC3)cc1 | 0 | 0 | 0 | ? | 0
COc1cc(-c2nc3c4ccccc4nc(=S)n3[nH]2)cc(OC)c1OC | 1.4µM | 1.4µM | 0 | 0 | 0
COCCn1c(SCC(=O)N2CCc3ccccc3C2)nc2cc(Cl)ccc2c1=O | 0 | 0 | -75.8 | 0 | 0
C#CCn1c(CCNC(=O)c2ccco2)nc2ccccc21 | 0 | 0 | 0 | 0 | 0
O=C(N/N=C/c1ccccc1)c1ccco1 | 0 | 0 | 0 | 0 | 0
CC(=O)N1N=C(C)CC1c1ccc(OCc2ccccc2)cc1 (centres undefined) | 0 | ? | 0 | 0 | 0
Fc1ccccc1NC(=S)N/N=C/c1ccccc1Br | 4.5µM | 3.2µM | 0 | ? | 18µM
Cc1ccccc1SCC(=O)NNC(=O)c1ccccc1O | 0 | 0 | 0 | 0 | 13µM
CS(=O)(=O)/C(C#N)=C\c1cnc(S(=O)(=O)c2ccccc2)s1 | 7.9µM | 10µM | - | - | -
CCN(CC)c1ccc2cc(NC(=O)CCC(=O)O)c(=O)oc2c1 | 1.3µM | 0.79µM | 0 | 0 | 0
NC(Cc1ccc(Cl)cc1)c1csc(Nc2cc(Oc3ccccc3)ncn2)n1 (centres undefined) | - | - | -68.9 | - | -
O=C1C=C(N2CCCCC2)c2ccccc2C1=O | - | - | -97 | ? | 3.3µM
CCCCNC(=O)C1c2ccccc2OCC(=O)N1CC(F)(F)F (centres undefined) | - | - | 0 | - | -
C=CCn1cnc2c(c1=O)c1nc3ccccc3nc1n2/N=C/c1cccc(OC)c1OC | 0 | 0[10 µM] | -52 | 0 | 0
CC1=NN(c2nc(-c3ccccc3)cs2)C(=O)C1N=Nc1ccccc1 (centres undefined) | 0 | 7.1µM | 0 | 0 | 0
COC(=O)C1=C(c2ccc(OC)cc2)OC(=O)C1(C)C | 0 | 0 | 0 | 0 | 0
CSCCC(NS(=O)(=O)c1ccc(C)cc1)C(=O)N1CCN(S(=O)(=O)c2ccc(F)cc2)CC1 (centres undefined) | - | - | 0 | 0 | 0
N=C1C(c2nc3ccccc3[nH]2)=C(O)CN1c1ccc(F)cc1 | 0 | 5.01µM | 0 | 0 | 0
